Compound activity (PubChem BioAssay)
This is a sample that favours compounds with a hit; in the whole collection about 7.5% have one here.
Luc counter = Counterscreen for Luciferase (Kinase-Glo TM) Inhibition. Kinase-Glo luciferase, ATP luminescence, 8 min. Potency, µM (series often up to 38.3 µM), for inactives: at the highest dose activity change, negative = inhibition, actives largely listed as inhibitors. actives 0.28% (n = 200,000); also: % is scaled to controls: 0 for no effect and ±100 for the full control effect; nearly all actives have a fitted effect of over 60% in size
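Recombinant Kinase-Glo luciferase, 10 uM ATP (linear range), luciferin; imidazole pH 7.2 / KCl / MgCl2 / Tween / BSA buffer; 8 min RT; luminescence.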
Rab9 prom act = qHTS Assay for Rab9 Promoter Activators; actives 2.8% (n = 320,000); AID 485297, 2010; Huh7 Rab9 promoter-luciferase reporter, luminescence, 24 h; Potency, µM (doses to about 9.22 µM), for inactives: at the top dose activation, negative = inhibition, usual class: activators; also: % of control where 0% means no effect; nearly all actives have a fitted effect of over 60% in size
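Cells were plated at 1500 per well in reduced-serum medium with 10% FBS and left 2 h. Compound in DMSO was then added for 24 h at 37 °C. Reporter signal was read by luminescence after 10 min with luciferase detection reagent.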
SMN2 splice up = qHTS Assay for Enhancers of SMN2 Splice Variant Expression; Potency, µM (highest dose often 46.1 µM), inactives show at the top dose activity change, positive = activation, most hits filed as activators; AID 1458, 2008; actives 2.8% (n = 210,000); HEK293 SMN2-luciferase splicing reporter, luminescence, 30-36 h; also: % of control where 0% means no effect; nearly all actives have a fitted effect of over 55% in size
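qHTS luciferase splicing reporter: luminescence rises when SMN2 exon 7 is included in transfected HEK293 cells. Compound exposure lasted 30-36 h at 37C, with 4.5 mM final sodium butyrate as control, followed by a ONE-Glo read.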
ELG1 genotoxic = qHTS screen for small molecules that induce genotoxicity in human embryonic kidney (HEK293T) cells expressing luciferase-tagged ELG1; HEK293T ELG1-luciferase reporter, luminescence, 16 h; Potency, µM (top dose mostly 46 µM), for the others: at the top dose activity change, positive = activation, most hits filed as activators; actives 1.3% (n = 330,000); AID 504466, 2011; also: % of control where 0% means no effect; nearly all actives have a fitted effect of over 60% in size
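DMSO vehicle served as control against compound-treated ELG1-luciferase HEK293T cells; exposure lasted 16 hr at 37 °C and 5% CO2, followed by ONE-Glo luminescence detection after 30 min.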
FLuc counter = qHTS profiling assay for firefly luciferase inhibitor/activator using purifed enzyme and Km concentrations of substrates (counterscreen for miR-21 project); purified FLuc, Km substrates, luminescence inhibition; Potency, µM (series often up to 57.5 µM), for the others: top-dose activity change, negative = inhibition, hits mostly inhibitors; actives 6.9% (n = 360,000); AID 588342, 2011;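 also: plate controls were vehicle for no effect and reference inhibitor for full effect; nearly all actives have a fitted effect of over 55% in size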
Target sequence (P08659 whole entry, looked up): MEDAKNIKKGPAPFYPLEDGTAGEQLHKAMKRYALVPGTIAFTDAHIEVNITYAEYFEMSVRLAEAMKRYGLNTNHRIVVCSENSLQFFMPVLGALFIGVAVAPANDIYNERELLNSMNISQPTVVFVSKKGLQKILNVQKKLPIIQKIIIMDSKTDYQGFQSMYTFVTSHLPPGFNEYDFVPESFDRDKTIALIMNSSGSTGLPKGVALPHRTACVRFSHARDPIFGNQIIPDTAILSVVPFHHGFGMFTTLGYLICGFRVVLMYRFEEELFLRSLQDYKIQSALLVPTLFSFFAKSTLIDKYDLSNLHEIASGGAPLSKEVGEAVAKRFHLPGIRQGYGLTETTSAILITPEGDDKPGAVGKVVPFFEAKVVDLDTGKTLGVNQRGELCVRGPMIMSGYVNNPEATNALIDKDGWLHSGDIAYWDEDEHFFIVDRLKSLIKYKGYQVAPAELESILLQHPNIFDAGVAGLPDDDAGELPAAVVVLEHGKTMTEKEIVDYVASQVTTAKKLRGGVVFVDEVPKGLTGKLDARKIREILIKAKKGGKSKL
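Purified P. pyralis luciferase, 10 nM final, with Km-level 10 uM D-luciferin and 10 uM ATP in 50 mM Tris acetate pH 7.5, 10 mM Mg acetate, 0.01% Tween-20, 0.05% BSA; 6-point qHTS titration about 60 µM downward; luminescence read.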
NPC1 promoter act = qHTS Assay for NPC1 Promoter Activators | Huh7 NPC1 promoter luciferase reporter, 24 h | Potency, µM (series often up to 9.22 µM), for inactives: top-dose activation, usual class: activators | actives 2.4% (n = 320,000); also: % of control where 0% means no effect; nearly all actives have a fitted effect of over 60% in size
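Cells: Huh7 expressing luciferase under the NPC1 promoter, 1500/well. Seeded 2 h, compound added, incubated 24 h at 37 °C. Luciferase reagent, 10 min ambient, then luminescence.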
An asterisk follows results filed as active; ? = inconclusive; / = not tested or not shown; [ ] = another dose, or the depositor's remark. Calls follow the shape of the dose curve; as a rule, active = well fitted curve in the direction sought with a large enough effect; inconclusive = small, poorly fitted or top-dose-only effect, or another doubt; inactive = no such curve, though single readings can be large; an effect the other way counts as inactive or inconclusive. Potency is read from the fitted curve at half-maximal effect.

SMILES	Luc counter	Rab9 prom act	SMN2 splice up	ELG1 genotoxic	FLuc counter	NPC1 promoter act
COc1ccc(C2N=C(c3ccccc3)NO2)cc1OC (stereo not drawn)	/	20.1%	/	?	10.7µM*	20.3%
CC(C)(C)c1ccc(C(=O)NCCc2ccccc2)cc1	/	0.0891µM*	/	?	0.757µM*	0.355µM*
Cc1ccc(Nc2nc(C)c(NC(=O)c3ccc(C)cc3)c(Nc3ccc(C)cc3)n2)cc1	/	/	7.8%	/	-1.3%	/
CN1CCC(N2CCN(c3cccc(C(F)(F)F)c3)CC2)CC1	2.4%	-0.5%	3.9%	-8.7%	3.7%	-4.1%
Cc1ccc(NC(=O)C2CCCN(C(=O)Nc3ccc(F)cc3)C2)cc1 (stereo not drawn)	/	?	/	15.8%	-3.2%	-0.3%
Cc1ccc(-c2ccc(=O)[nH]n2)cc1	0.4%	12.0%	0.8%	5.1%	-0.5%	0.4%
CCCCNC(=O)/C=C1\Sc2ccccc2NC1=O	-4.2%	-0.9%	-8.4%[1.84 µM]	5.8%	?	-0.9%
Cc1ccc(C(=O)N/N=C(\CC(C)C)c2ccccc2)cc1	-0.6%	-0.4%	-40.3%	0.6%	?	-0.2%
CCCCN1C(=O)C(=O)N(CC(=O)N2CCN(c3ccccc3)CC2)C1=O	/	1.3%	/	-2.9%	3.3%	-0.3%
Clc1cc2nc(-c3cccnc3Cl)[nH]c2cc1Cl	/	?	/	4.61µM*	3.01µM*	0.891µM*
CC(C)Cc1cc(C(=O)Nc2ccc3c(c2)OCO3)no1	-5.7%	3.16µM*	15.8µM*	4.61µM*	5.36µM*	3.16µM*
COc1ccc2nc(Cl)c(/C=N/Nc3ccccn3)cc2c1	-23.3%	?	?	?	0.536µM*	27.8%
Cc1cc(=O)oc2cc(OCC(=O)Nc3cccc(S(=O)(=O)N(C)C)c3)ccc12	3.5%	-8.3%	5.3%	2.7%	4.3%	-4.4%
CN(C)CCCNC(=O)c1ccc(/C=N/O)nc1	-4.0%	2.82µM*	/	?	10.7µM*	2.51µM*
Nc1ccc(-c2nc3ccc(-c4nc5ccccc5o4)cc3[nH]2)cc1	0.4%	25.8%	3.9%	2.4%	?	29.2%
CCOC(=O)/C(C#N)=C\C=C1C=CN(C)C=C1	-3.7%	3.55µM*	15.8µM*	?	9.53µM*	2.51µM*
CCC1CCc2c(sc(NC(=O)c3ccoc3C)c2C(N)=O)C1 (stereo not drawn)	2.6%	21.1%	?	?	6.75µM*	-3.3%
CCOc1ccc(S(=O)(=O)Nc2nc3ccccc3nc2Nc2ccc(N3CCOCC3)cc2)cc1	2.6%	-4.5%	-1.9%	-4.3%	10.7µM*	-2.6%
COc1cc(OC)cc(C(=O)N2CCN(C(=O)COc3ccc(C)cc3)CC2)c1	/	/	-1.4%	/	23.9µM*	/
O=C(Nc1cccc(Cl)c1)c1ccncc1	-3.0%	-3.6%	?	4.0%	-13.2%	-3.8%
Cc1nc(-n2nc(C)c(Cc3ccc(Cl)cc3)c2C)sc1C(=O)N1CCC(C)CC1	/	/	/	/	-9.8%	/
O=C(CSc1ccc2c(c1)OCCO2)Nc1ccc2c(c1)OCO2	19.3%	0.1%	-7.4%	-0.4%	?	-1.3%
O=C(N/N=C/C(Br)=C/c1ccccc1)c1n[nH]c2c1CCC2	11.3%	-0.5%	10µM*	?	2.69µM*	?
O=C(O)CC1S/C(=N/N=C/C=C/c2ccccc2[N+](=O)[O-])NC1=O (stereo not drawn)	-3.2%	0.4%	14.1%	-1.0%	-0.4%	1.7%
c1ccc(-c2cccc(-c3ccccc3)n2)cc1	/	?	/	5.5%	12µM*	22.7%
SMILES	Luc counter	Rab9 prom act	SMN2 splice up	ELG1 genotoxic	FLuc counter	NPC1 promoter act
C=CCn1c(-c2ccc(N)cc2)nc2ccccc21	15.5%	?	?	18.4µM*	10.7µM*	13.6%
Cc1ccc2nc(-c3ccc(NC(=O)Cc4cccs4)cc3)[nH]c2c1	-2.4%	1µM*	2.51µM*	?	1.35µM*	2µM*
COc1ccc(/C=C(\C#N)C(=O)Nc2cccc(C)n2)cc1	/	4.8%	/	2.1%	0.953µM*	0.5%
COc1ccccc1NC(=O)Cn1c(=O)n(-c2ccc(C)cc2)c(=O)c2c1cnn2C	/	/	-12.7%	/	-0.2%	/
CC(C)c1c(O)ccc2c1CCC1[C@@](C)(C=O)CCC[C@@]21C (stereo partly drawn)	-3.4%	/	-18.1%	/	/	/
COc1cc(-c2nnc(CSc3nnc(N)s3)o2)cc(OC)c1OC	1.3%	-2.2%	19.8%	7.3%	1.5%	-1.6%
Cc1ccccc1C(=O)Nc1ccc(C(=O)N/N=C/c2ccncc2)cc1	2.8%	0.6%	-23.2%	8.4%	-16.9%	7.0%
Cc1cccc(C)c1OCCNC(=O)OCc1ccccc1	-2.2%	10.1%	2.6%	-9.1%	-1.1%	-3.2%
COc1ccccc1-c1ccc(SCc2cccc(F)c2)nn1	0.2%	19.0%	22.8%	7.0%	23.9µM*	11.8%
CCOc1ccc(OCc2ccc(C(=O)NN=Cc3ccc[nH]3)cc2)cc1	/	/	/	16.8%	/	/
Cc1ccc(-c2nn(-c3ccccc3)cc2/C=N/NC(=O)c2ccncc2)o1	1.0%	1.8%	14.1µM*	?	12µM*	-4.0%
COc1ccc(Cc2nc(C(=O)Nc3ccc(Cl)cc3)cs2)cc1	-4.4%	0.0%	-75.4%	?	?	-4.4%
Cc1cc2[nH]c(=O)c(=O)[nH]c2cc1S(=O)(=O)Nc1ccc(OC(F)(F)F)cc1	/	/	/	/	-14.0%	/
CCN=C1NN=C(c2c[nH]c3ccccc23)CS1	-4.1%	1.12µM*	/	?	6.01µM*	3.55µM*
COc1cccc(C(=O)NCc2ccc(-c3nc4ccccc4s3)cc2)c1	-3.9%	?	?	20.6µM*	2.69µM*	10.0%
C=CCN1C(=O)/C(=C\c2ccc(Oc3nc(N4CCOCC4)nc(N4CCOCC4)n3)c(OC)c2)SC1=S	-3.4%	2.3%	-49.8%	-12.1%	-19.5%	-0.4%
CCn1ccc(C(=O)Nc2ccccc2SC)n1	-5.3%	4.47µM*	14.1µM*	?	?	?
Fc1ccc2nc(Nc3nc4cc5c(cc4s3)OCO5)sc2c1	-3.3%	2µM*	11.2µM*	13µM*	6.01µM*	2.51µM*
CC1Cc2cc(-c3csc(N)n3)ccc2O1 (stereo not drawn)	/	1.26µM*	/	?	9.53µM*	?
CC(=O)c1ccc(N2CCN(c3ncnc4c3c(-c3ccccc3)cn4-c3cccc(C)c3)CC2)cc1	/	/	/	/	-4.2%	/
COc1cc(OC)c(NC(=O)c2ccc3nc(C(C)C)oc3c2)cc1Cl	/	/	/	/	3.5%	/
Cc1ccc(-n2nnnc2SCC(=O)NC(C(=O)O)(c2ccccc2)c2ccccc2)cc1C	/	-0.2%	/	0.0%	?	-5.2%
